Molecules are shown by their SMILES. Results filed as inconclusive are left out. Active and inactive are the calls of the source. Calls come from the whole dose curve; as a rule, active = well fitted curve in the direction sought with a large enough effect; inconclusive = small, poorly fitted or top-dose-only effect, or another doubt; inactive = no such curve, though single readings can be large or run the other way.

The nature of the assay: HPAF-II 12hr Apoptosis Induction qHTS against the NCATS CANVASS Library (AID 1347358). Particulars: HPAF-II caspase-3/7 Caspase-Glo luminescence; series mostly up to 46.1 µM. The text has this: Natural products and their derivatives continue to be wellsprings of nascent therapeutic potential. However, many laboratories have limited resources for biological evaluation, leaving their previously isolated or synthesized compounds largely or completely untested. To address this issue, the Canvass library of natural products was assembled (https://tripod.nih.gov/canvass), in collaboration with academic and industry researchers, for quantitative high-throughput screening (qHTS) across a diverse set of cell-based and biochemical assays. The pure (>85% purity by liquid chromatography/mass spectrometry [LC/MS]) Canvass library of 346 natural products were submitted by 45 academic laboratories and companies around the world. We collected pure natural products to circumvent deconvolution and structure elucidation due to time and resource limitations. The library was formatted into 1536-well plates and evaluated in 50 qHTS (in an 11-pnt concentration series) bioassays with broad scope of disease-relevant mechanisms. The resulting data set from 50 different assays was then systematically analyzed to identify overall trends and specific natural products with interesting biological activities. Reported herein are the results of each individual qHTS and their corresponding assay protocol. The Caspase-Glo (R) (Promega) is a homogeneous, luminescent assay that measures caspase activity. The detection substrate contains tetrapeptide sequence DEVD in an "add-mix-measure" format. The reagent generates a luminescent signal produced by a thermostable luciferase. The luminescence is proportional to the amount of caspase activity in the assay reaction. National Center for Advancing Translational Sciences (NCATS), Rockville, MD National Institute of Health (NIH), Bethesda, Maryland
Cancer Cell Apoptosis Assay 1. In a 1536 well, white solid bottom tissue culture plates (Corning 7494), HPAF-II cancer cells in DMEM + 10% FBS + 1% P/S media were dispensed in each well at a final concentration of 500 cells / well (5uL volume) using the Multidrop Combi (Thermo Fisher Scientific) dispenser. 2. Compounds were pin transferred (~23nL volume) via Wako Pin-tool (Wako Automation, Richmond VA) equipped with a 1536 pin head. The assay plates were treated with compounds in a concentration series with a final concentration range of 0.17nM to 103uM. 3. Doxorubicin was used as a control in a 16pnt titration (1mM; 1:2 dilution; 16-points; n = 2; column 3, rows 1 - 32) and was pin transferred via Wako Pin-tool equipped with a 1536 pin head. The final concentration range of doxorubicin is 0.1nM - 4uM. 4. The assay plates were incubated for 12 hours at 37 degrees C/5% CO2/95% Rh. 5. 3uL Caspase-Glo 3/7 (R) (Promega) detection reagent was then added to the assay plates (columns 2 - 48, rows 1 - 32) and incubated at room temperature, covered from light, for 15 min. 6. Luminescence signal was acquired via the ViewLux plate reader (PerkinElmer) using a clear filter, 20 second exposure and 2x binning settings.
(In general: qHTS replaces the single test concentration by a dilution series.)
For `CO[C@@H](/C=C/CC/C=C/C(=O)O)[C@@H](O)[C@H](C)/C=C(\C)[C@@H](O)[C@H](C)C(=O)CCCC1CC(=O)NC(=O)C1`, the molecule was called inactive.

Turning to `CCCC[C@@H]1CC[C@H]2CCCC(CCC)N12` (stereo not given in full), the molecule was called inactive.

As for `CNCCc1ccccc1`, the molecule was called inactive.

For the molecule `c1ccc2c3c([nH]c2c1)CNCC3`, the molecule was classed as inactive.

For the molecule `O=C(c1ccccc1O)c1[nH]c(Cl)c(Cl)c1-n1c(C(=O)c2ccccc2O)cc(Cl)c1Cl`, the outcome was inactive.

With `CN1C(=O)[C@]23CC4C(C)(C)[C@@]5(C[C@@]41CN2CC[C@@]3(C)O)C(=O)Nc1c5ccc2c1OC=CC(C)(C)O2` (stereo not given in full), the result was inactive.

Turning to `CN(C)Cc1c[nH]c2ccccc12`, the molecule was classed as inactive.

As for `CC=C1CN(C=O)[C@H]2C[C@@H]1[C@@H](C(=O)OC)[C@@]13CCOC21Nc1ccccc13` (stereo not given in full), the call was inactive.

In the case of `C/C=C1/CN2CC[C@]34C(=Nc5ccccc53)[C@@H]2C[C@@H]1[C@H]4C(=O)OC`, the molecule was called inactive.

For `CC1=CC(=O)C2=C(C)C[C@H](O)[C@@H]3[C@H](OC(=O)[C@@H]3C)[C@@H]12`, the outcome was inactive.

With `COc1ccc(C23Oc4cc(OC)cc(OC)c4[C@](O)([C@H](c4ccccc4)C2C(=O)NCCCCNC(=O)c2ccccc2)[C@@H]3O)cc1` (stereo not given in full), the result was inactive.

For the molecule `CCCCC[C@@H]1OC(=O)[C@@H](C)N(C)C(=O)[C@H](CCCCC)OC(=O)C(C)N(C)C(=O)[C@H](CCCCC)OC(=O)[C@@H](C)N(C)C(=O)[C@H](CCCCC)OC(=O)C(C)N(C)C1=O` (stereo not given in full), the molecule was classed as inactive.

Consider `CCN1C[C@]2(C)CC[C@H](O)[C@]34C1C(C[C@H]23)[C@@]12CC[C@H](CC14)[C@](O)(COC(=O)c1ccc(OC)c(OC)c1)[C@H]2O` (stereo not given in full), for which the call was inactive.

On to `CNCCc1ccc(O)cc1`, for which the outcome was inactive.

As for `CC(=O)N[C@H]1CCN2CCC[C@H]12`, the molecule was called inactive.

Regarding `CCC(=O)CCCCC[C@@H]1NC(=O)[C@H]2CCCCN2C(=O)[C@H]([C@@H](C)CC)NC(=O)[C@H](Cc2cn(OC)c3ccccc23)NC1=O`, the result was inactive.

Consider `CO[C@H](c1ccccc1)[C@H]1NC(=O)C(C)NC(=O)C(C[C@@H](C)CO)N(C)C(=O)[C@@H](C(O)c2cn(C(C)(C)C3CO3)c3ccccc23)NC(=O)C(C(C)C=C(C)C)NC(=O)C(CC(C)C)N(C)C(=O)C(C(C)C)NC1=O` (stereo not given in full), for which the call was inactive.

Take `CC[N@@+]1([O-])C[C@]2(C)CC[C@@H](O)[C@@]34C5C[C@H]6CC[C@@]5(C(C[C@H]23)C41)[C@H](O)[C@@]6(O)CO` (stereo not given in full): the molecule was called inactive.

Regarding `COc1ccc2c3c([nH]c2c1)C(C)=NCC3`, the result was inactive.

In the case of `CO[C@@H](/C=C/CC/C=C/C(=O)O)[C@@H](O)[C@H](C)[C@@H](O)/C(C)=C/[C@H](C)C(=O)CCCC1CC(=O)NC(=O)C1`, the molecule was called inactive.

As for `COC(=O)C1=C2Nc3ccccc3[C@@]23CCN2CC(C(C)=O)C1C[C@H]23` (stereo not given in full), the call was inactive.

As for `C=C1[C@@H](C)[C@H]2[C@H](Cc3ccccc3)NC(=O)[C@]23OC(=O)/C=C/[C@H](O)CCC[C@@H](C)C/C=C/[C@H]3[C@@H]1O`, the outcome was inactive.

In the case of `NCCc1ccccc1`, the molecule was classed as inactive.

With `CC[C@@H]1CN2CC[C@@]3(O)C(=Nc4cccc(OC)c43)[C@@H]2C[C@@H]1/C(=C\OC)C(=O)OC`, the molecule was classed as inactive.

Turning to `CNCCc1c[nH]c2ccccc12`, the result was inactive.

For `CC1=CC2CC[C@@H]3[C@@H](C)C[C@H](C)[C@@H](C1)N23` (stereo not given in full), the outcome was inactive.

For `COc1ccc2c(c1)[nH]c1c(C)nccc12`, the molecule was called inactive.

In the case of `CCC[C@H]1CC[C@H]2[C@H](C)CCC[C@H]2N1`, the result was inactive.

In the case of `CCN1C[C@]2(C)CC[C@@H](O)[C@]34C1[C@H](C[C@H]23)C12CCC(CC14)[C@](O)(CO)[C@H]2O` (stereo not given in full), the molecule was classed as inactive.

For `C[C@]12CC(O)C3[C@@H](CCC4C[C@@H](O)CC[C@@]43CO)[C@@]1(O)CCC2C1=CC(=O)OC1` (stereo not given in full), the molecule was called inactive.

The values are drawn from PubChem BioAssay (NCATS).
